Assay results taken from PubChem BioAssay (NCATS).
Records with an inconclusive call do not appear. Entries that show only a call come without a potency. Activity calls are given as the source filed them. Calls follow the shape of the dose curve; as a rule, active = well fitted cell-killing curve with a large enough effect; inconclusive = small, poorly fitted or top-dose-only effect; inactive = flat fitted curve, though single readings scatter.

test: qHTS of pediatric cancer cell lines to identify multiple opportunities for drug repurposing: Primary screen for Rh18 cells (AID 1347102); conditions: Rh18 rhabdomyosarcoma viability, CellTiter-Glo luminescence, 48 h; series mostly up to 46 µM; also: nearly all actives have a fitted effect of over 65% in size
Outline: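 Viability after 48 h compound treatment at 37C, 500-1,000 cells/well, read as ATP luminescence with CellTiter-Glo. Primary screens used 11-point (MIPE, 0.78 nM-46 µM) or 8-point (NPC, 0.59 nM-46 µM) final concentrations; follow-up screens used 11-point dilutions.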
Potency is read from the fitted curve at half-maximal effect.

Question: For `O=C1NC(O)CCN1[C@@H]1O[C@H](CO)[C@H](O)[C@H]1O` (some centres undefined), which Potency is on record?
Answer: Its Potency is “inactive”.

Question: For `C[C@]12C=CC(=O)N[C@@H]1CC[C@H]1[C@H]3CC[C@@H](C(=O)Nc4cc(C(F)(F)F)ccc4C(F)(F)F)[C@@]3(C)CC[C@@H]12`, which Potency is on record?
Answer: Its Potency is “inactive”.

Question: Which Potency does the source give for `CCn1c(=O)c2c(nc(C=Cc3ccc(OC)c(OC)c3)n2C)n(CC)c1=O` here?
Answer: Its Potency is “inactive”.

Question: Which Potency does the source give for `CC(C(C)N1CC(=O)NC(=O)C1)N1CC(=O)NC(=O)C1` (centres undefined) here?
Answer: The Potency was “inactive”.

Question: Which Potency does the source give for `Cn1cnc2c(F)c(Nc3ccc(Br)cc3F)c(C(=O)NOCCO)cc21` here?
Answer: Its Potency is “inactive”.

Question: For `CC(C)N(CC[C@H](c1ccccc1)c1cc(CO)ccc1O)C(C)C`, which Potency is on record?
Answer: Its Potency is “inactive”.

Question: Which Potency does the source give for `C=C[C@@H]1CN2CCC1C[C@H]2[C@H](O)c1ccnc2ccc(OC)cc12` (some centres undefined) here?
Answer: The Potency was “inactive”.

Question: Which Potency does the source give for `CC1(C)[C@H](O[C@H]2O[C@H](C(=O)O)[C@@H](O)[C@H](O)[C@H]2O[C@@H]2O[C@H](C(=O)O)[C@@H](O)[C@H](O)[C@H]2O)CC[C@@]2(C)[C@H]1CC[C@]1(C)[C@H]2C(=O)C=C2[C@H]3C[C@@](C)(C(=O)O)CC[C@]3(C)CC[C@]21C` here?
Answer: The Potency was “inactive”.

Question: With `COc1cccc2c1C(=O)c1c(O)c3c(c(O)c1C2=O)C[C@@](O)(C(=O)CO)C[C@@H]3O[C@H]1C[C@H](N)[C@H](OC2CCCCO2)[C@H](C)O1` (some centres undefined) as the compound, how does the Potency read?
Answer: Its Potency is “inactive”.

Question: For `C[C@H](NC(=O)Cc1cc(F)cc(F)c1)C(=O)N[C@H](C(=O)OC(C)(C)C)c1ccccc1`, which Potency is on record?
Answer: The Potency was “inactive”.

Question: For `Cc1ccc(O)c(C(CCN(C(C)C)C(C)C)c2ccccc2)c1` (centres undefined), which Potency is on record?
Answer: Its Potency is “inactive”.

Question: With `CCCCCCCCCCCC(CC1OC(=O)C1CCCCCC)OC(=O)C(CC(C)C)NC=O` (centres undefined) as the compound, how does the Potency read?
Answer: Its Potency is “inactive”.

Question: Which Potency does the source give for `C=CCNc1c(O)cc2c(O)c1C[C@@H](C)C[C@H](OC)[C@@H](O)[C@@H](C)C=C(C)[C@H](OC(N)=O)[C@@H](OC)C=CC=C(C)C(=O)N2` here?
Answer: The Potency was 935 nM (active).

Question: For `C[C@@]12C(=O)OC(=O)[C@@]1(C)C1CCC2O1`, which Potency is on record?
Answer: The Potency was 1870 nM (active).

Question: For `C[C@@H]1CC[C@@]2(OC1)OC1CC3C4CC=C5CC(O)CCC5(C)C4CCC3(C)C1[C@@H]2C` (some centres undefined), which Potency is on record?
Answer: The Potency was “inactive”.

Question: For `CS(=O)(=O)N1CCc2c(-c3cnc(N)nc3)nc(N3CCOCC3)nc21`, which Potency is on record?
Answer: The Potency was 372 nM (active).

Question: With `COC(=O)[C@@H]1[C@H]2C[C@@H]3c4[nH]c5ccccc5c4CCN3C[C@@H]2CC[C@@H]1O` as the compound, how does the Potency read?
Answer: The Potency was “inactive”.

Question: With `O=C(Nc1ccc(Oc2ccnc3[nH]ccc23)c(F)c1)c1cccn(-c2ccc(F)cc2)c1=O` as the compound, how does the Potency read?
Answer: Its Potency is “inactive”.

Question: With `CC[C@H]1OC(=O)[C@H](C)[C@@H](O[C@H]2C[C@@](C)(OC)[C@@H](O)[C@H](C)O2)[C@H](C)[C@@H](O[C@@H]2O[C@@H](C)C[C@H](N(C)C)[C@@H]2O)[C@](C)(O)C[C@@H](C)C(=O)[C@H](C)[C@@H](O)[C@]1(C)O` as the compound, how does the Potency read?
Answer: Its Potency is “inactive”.

Question: For `C=CC(=O)Nc1cccc(Nc2nc(NC3CCC(N(C)C)CC3)nc3c2ncn3C(C)C)c1` (centres undefined), which Potency is on record?
Answer: Its Potency is 418 nM (active).

Question: With `CC(Oc1ccc(O)cc1)(P(=O)(O)O)P(=O)(O)O` as the compound, how does the Potency read?
Answer: Its Potency is “inactive”.

Question: Which Potency does the source give for `C[C@@H](Cc1cc2c(c(C(N)=O)c1)N(CCCO)CC2)NCCOc1ccccc1OCC(F)(F)F` here?
Answer: Its Potency is “inactive”.

Question: With `COc1ccc(C(C)=O)c(O)c1` as the compound, how does the Potency read?
Answer: The Potency was “inactive”.

Question: For `C[C@@H]1[C@H](C)CC[C@]2(C(=O)O)CC[C@]3(C)C(=CC[C@@H]4[C@@]5(C)C[C@@H](O)[C@H](O)[C@@](C)(CO)[C@H]5CC[C@]43C)[C@@H]12`, which Potency is on record?
Answer: The Potency was “inactive”.

Question: For `N#CNC(=NCCCCCCOc1ccc(Cl)cc1)Nc1ccncc1`, which Potency is on record?
Answer: The Potency was 18.7 nM (active).

Question: Which Potency does the source give for `C[C@H]1COc2c(N3CCN(C)CC3)c(F)cc3c(=O)c(C(=O)O)cn1c23` here?
Answer: Its Potency is “inactive”.

Question: With `CC(C)C[C@H](NC(=O)CNC(=O)c1cc(Cl)ccc1Cl)B1OC(=O)CC(CC(=O)O)(C(=O)O)O1` (some centres undefined) as the compound, how does the Potency read?
Answer: Its Potency is 209 nM (active).

Question: Which Potency does the source give for `CCNC(=O)c1cc2c(-c3cc(OCCN4CCCC4)c(Cl)cc3Cl)nc(N)nc2s1` here?
Answer: The Potency was 4690 nM (active).

Question: With `CNC(=O)c1cccc(-c2ccc3c(N4CCOC[C@H]4C)nc(N4CCOC[C@H]4C)nc3n2)c1` as the compound, how does the Potency read?
Answer: Its Potency is 332 nM (active).

Question: With `CCCCCCCCCCCCc1ccc(S(=O)(=O)Nc2nncs2)cc1` as the compound, how does the Potency read?
Answer: The Potency was “inactive”.

Question: For `Cn1cc(C=CC(=O)c2cccc(F)c2)cc1C=CC(=O)NO`, which Potency is on record?
Answer: The Potency was “inactive”.

Question: For `C=C1CCC2[C@](C)(CO)C(O)CC[C@]2(C)C1CC=C1C(=O)OCC1O` (some centres undefined), which Potency is on record?
Answer: The Potency was “inactive”.

Question: With `NC(=NCCCCCCN=C(N)N=C(N)Nc1ccc(Cl)cc1)N=C(N)Nc1ccc(Cl)cc1` as the compound, how does the Potency read?
Answer: Its Potency is 20900 nM (active).

Question: Which Potency does the source give for `c1coc(CNc2ncnc3nc[nH]c23)c1` here?
Answer: Its Potency is “inactive”.

Question: Which Potency does the source give for `CCCCCCCN(CC)CCCC(O)c1ccc(NS(C)(=O)=O)cc1` (centres undefined) here?
Answer: The Potency was “inactive”.

Question: For `CC(C=CC=C(C)C=CC1=C(C)CCCC1(C)C)=CC=CC=C(C)C=CC=C(C)C=CC1=C(C)CCCC1(C)C`, which Potency is on record?
Answer: Its Potency is “inactive”.

Question: Which Potency does the source give for `CCCNC(=O)[C@H]1O[C@H]1C(=O)N[C@H](C(=O)N1CCC[C@@H]1C(=O)OC)C(C)CC` (some centres undefined) here?
Answer: Its Potency is 14800 nM (active).

Question: With `COc1ccc2cc([S+]([O-])Cc3ncc(C)c(OC)c3C)nc2c1` as the compound, how does the Potency read?
Answer: Its Potency is “inactive”.

Question: With `CC(=O)O[C@H]1C[C@@H]2CC[C@H]3[C@H]4C[C@H]([N+]5(C)CCCCC5)[C@@H](OC(C)=O)[C@@]4(C)CC[C@@H]3[C@@]2(C)C[C@H]1[N+]1(C)CCCCC1` as the compound, how does the Potency read?
Answer: The Potency was “inactive”.
